“And” between values parts separate entries of the source, which are not always exact repeats. Equal entries are not always repeated. Results filed as inconclusive are left out. Some compounds were tested as several samples or in several runs, with calls that do not always agree. The source made the active and inactive calls. Rule for the calls, unless noted: active = hit-call score of the fitted dose curve at least 0.9, where 1 is the maximum; inactive = score below 0.9.
Tests used:
[1] = read-out: Monocyte Chemoattractant Protein-1 (MCP1), CCL2 (gene 6347); test: BSK_LPS_MCP1: BioMAP Diversity Plus: LPS Assay for Monocyte Chemoattractant Protein-1 (MCP1) Biomarker Activity (AID 2283081); conditions: primary human HUVEC with PBMC; actives raise or lower the signal;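 for AC50: secreted MCP-1 protein quantified by ELISA in culture supernatant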
Procedure, shortened: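 Human endothelial–PBMC co-cultures were dosed with chemical, then LPS-driven MCP-1 levels were quantified by ELISA at 24 h. Activity in either direction was fitted versus DMSO negative control.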

[2] = BSK_LPS_PGE2: BioMAP Diversity Plus: LPS Assay for Prostaglandin E2 (PGE2) Biomarker Activity (AID 2283082); conditions: primary human HUVEC with PBMC; actives raise or lower the signal;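 for AC50: secreted prostaglandin E2 measured by ELISA in LPS-stimulated co-culture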
Procedure, shortened: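 LPS-activated HUVEC/PBMC co-culture; cmpd dosed, 24 h; PGE2 by ELISA; bidirectional fit vs DMSO; SRB (0.1%, TCA-fixed, 560 nm) in parallel plates for overt cytotox.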

[3] = read-out: Macrophage colony-stimulating factor (MCSF), CSF1 (gene 1435); test: BSK_LPS_MCSF: BioMAP Diversity Plus: LPS Assay for Macrophage colony-stimulating factor (MCSF) Biomarker Activity (AID 2283083); conditions: primary human HUVEC with PBMC; actives raise or lower the signal
Procedure, shortened: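 ELISA readout of M-CSF after 24 h compound exposure in a human endothelial/PBMC co-culture. Activity, in either direction, is fitted relative to DMSO vehicle.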

[4] = read-out: Tissue Factor, F3 (gene 2152); test: BSK_LPS_TissueFactor: BioMAP Diversity Plus: LPS Assay for Tissue Factor Biomarker Activity (AID 2283084); conditions: primary human HUVEC with PBMC; actives raise or lower the signal
Procedure, shortened: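 ELISA signal for cell-surface Tissue Factor (CD142) was read 24 h after compound dosing of an LPS-stimulated human endothelial–PBMC primary co-culture. Gain or loss of signal was scored relative to DMSO.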

[5] = read-out: Tumor necrosis factor (Homo sapiens) (UniProt P01375); test: BSK_LPS_TNFa: BioMAP Diversity Plus: LPS Assay for Tumour Necrosis Factor alpha (TNFa) Biomarker Activity (AID 2283085); conditions: primary human HUVEC with PBMC; actives raise or lower the signal
Procedure, shortened: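 Read-out is ELISA of TNFa in primary human endothelial cell–PBMC co-cultures at 24 h after compound. Activity in either direction was fitted against DMSO.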

[6] = read-out: Vascular cell adhesion molecule 1 (VCAM1), VCAM1 (gene 7412); test: BSK_LPS_VCAM1: BioMAP Diversity Plus: LPS Assay for Vascular cell adhesion molecule 1 (VCAM1) Biomarker Activity (AID 2283086); conditions: primary human HUVEC with PBMC; actives raise or lower the signal
Procedure, shortened: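 HUVEC + PBMC co-culture, LPS system; compound 24 h; VCAM-1 by ELISA; bidirectional fit vs DMSO control; parallel SRB (0.1%, TCA-fixed, 560 nm) for cytotoxicity.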

CD38, CD38 (gene 952) = test: BSK_SAg_CD38: BioMAP Diversity Plus: SAg Assay for CD38 Biomarker Activity (AID 2283087); conditions: primary human HUVEC with PBMC; actives raise or lower the signal
Procedure, shortened: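 Human HUVEC plus PBMC co-culture stimulated with superantigen; CD38 measured by ELISA 24 h after chemical dosing. Fluorescence read-out, bidirectional fit against DMSO; cytotoxicity tracked in parallel by SRB and Alamar Blue.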

CD40, CD40 (gene 958) = test: BSK_SAg_CD40: BioMAP Diversity Plus: SAg Assay for CD40 Biomarker Activity (AID 2283088); conditions: primary human HUVEC with PBMC; actives raise or lower the signal
Procedure, shortened: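 Compounds were dosed onto a human primary endothelial–PBMC co-culture, and after 24 h CD40 was quantified by ELISA using a fluorescence signal. Activity in either direction was fitted relative to DMSO.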

[7] = read-out: Monocyte Chemoattractant Protein-1 (MCP1), CCL2 (gene 6347); test: BSK_SAg_MCP1: BioMAP Diversity Plus: SAg Assay for Monocyte Chemoattractant Protein-1 (MCP1) Biomarker Activity (AID 2283090); conditions: primary human HUVEC with PBMC; actives raise or lower the signal
Procedure, shortened: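 MCP-1 levels in the endothelial–PBMC SAg co-culture were quantified by ELISA at 24 h post-dosing; both increases and decreases versus DMSO scored. Cytotoxicity monitored by SRB total protein in parallel cultures.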

[8] = read-out: E-selectin (Homo sapiens) (UniProt P16581); test: BSK_SAg_Eselectin: BioMAP Diversity Plus: SAg Assay for Eselectin Biomarker Activity (AID 2283091); conditions: primary human HUVEC with PBMC; actives raise or lower the signal
Procedure, shortened: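 Co-culture: HUVEC + PBMC. Dose compound; 24 h. ELISA for E-selectin. Bidirectional fit vs DMSO.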

[9] = read-out: Monokine induced gamma interferon (MIG), CXCL9 (gene 4283); test: BSK_SAg_MIG: BioMAP Diversity Plus: SAg Assay for Monokine induced gamma interferon (MIG) Biomarker Activity (AID 2283092); conditions: primary human HUVEC with PBMC; actives raise or lower the signal
Procedure, shortened: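 HUVEC plus human PBMC co-culture, chemicals dosed and MIG (CXCL9) quantified by ELISA at 24 h. Bidirectional curve fitting against DMSO as negative control and baseline, so both gain and loss of signal count as activity.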

[10] = BSK_SAg_PBMCCytotoxicity: PBMC Cytotoxicity Assessment in the BioMAP Diversity Plus: SAg Assay (AID 2283093); conditions: primary human HUVEC with PBMC;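 note: PBMC viability measured as Alamar Blue reduction fluorescence at 546/580 nm; fitted both ways against DMSO so a hit may be loss or gain of signal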;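 for AC50: PBMC superantigen activated with SEB plus TSST-1 one hour after compound addition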
Procedure, shortened: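 Compound added to 75,000 PBMC/well for 1 h; SEB and TSST-1 then added at 20 ng/mL final each; 90 h incubation; Alamar Blue 6 h; read 546/580 nm ex/em. Activity fitted bidirectionally relative to DMSO baseline.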

[11] = read-out: Interleukin-8 (IL8), CXCL8 (gene 3576); test: BSK_SAg_IL8: BioMAP Diversity Plus: SAg Assay for Interleukin-8 (IL8) Biomarker Activity (AID 2283094); conditions: primary human HUVEC with PBMC; actives raise or lower the signal
Procedure, shortened: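 ELISA read-out of IL-8 in a primary human vascular co-culture (umbilical vein endothelium plus PBMC), taken 24 h after compound addition. Values derive from bidirectional fits against DMSO negative controls.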

[12] = BSK_SAg_Proliferation: Cell Proliferation Assessment in the BioMAP Diversity Plus: SAg Assay (AID 2283095); conditions: primary human HUVEC with PBMC;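 note: relative cell number as total protein by SRB absorbance in sub-confluent culture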
Procedure, shortened: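 Cells (endothelium plus PBMC, human primary) were dosed with chemical, cultured 96 h, fixed in 10% TCA and stained with 0.1% SRB. Absorbance at 560 nm gave relative protein, fitted bidirectionally relative to DMSO.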

[13] = BSK_SAg_SRB: Viability Assessment in the BioMAP Diversity Plus: SAg Assay (AID 2283096); conditions: primary human HUVEC with PBMC;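 note: cells read one day after compound addition; hits may be either gain or loss of signal compared with DMSO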
Procedure, shortened: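 Total protein by sulforhodamine B staining, 24 h after dosing, in HUVEC–PBMC co-culture; DMSO-referenced bidirectional fitting.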

CD69, CD69 (gene 969) = test: BSK_SAg_CD69: BioMAP Diversity Plus: SAg Assay for CD69 Biomarker Activity (AID 2283089); conditions: primary human HUVEC with PBMC; actives raise or lower the signal;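 for AC50: cell surface CD69 protein quantified by ELISA with fluorescence detection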
Procedure, shortened: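 HUVEC co-cultured with PBMC were dosed with chemical, and CD69 was measured by ELISA with fluorescence read-out 24 h later. Bidirectional curve fitting used DMSO as negative control and activity baseline.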

[14] = target: human CYP2A6, CYP2A6 (gene 1548) (UniProt P11509); test: NVS_ADME_hCYP2A6: NovaScreen (NVS) CYP450-related Enzyme Activity (ADME) Assay for human CYP2A6 (AID 2283099; active = hit-call score of the fitted dose curve at least 0.9, where 1 is the maximum)
Procedure, shortened: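 Fluorescent substrate turnover by recombinant CYP2A6 (insect cell source), 0.5 h read. Screen: 10 uM, duplicate; threshold hits (e.g. 30% inhibition) → singleton concentration-response, top 20 uM. Positive and negative controls on every plate.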

[15] = target: human CYP2B6, CYP2B6 (gene 1555) (UniProt P20813); test: NVS_ADME_hCYP2B6: NovaScreen (NVS) CYP450-related Enzyme Activity (ADME) Assay for human CYP2B6 (AID 2283101; active = hit-call score of the fitted dose curve at least 0.9, where 1 is the maximum)
Procedure, shortened: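 Recombinant human CYP2B6 with fluorogenic substrate, read by fluorescence intensity 1 h after dosing. Primary screen in duplicate at 10 uM, actives followed in concentration series; signal loss relative to acetonitrile control.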

[16] = target: human CYP1A2, CYP1A2 (gene 1544) (UniProt P05177); test: NVS_ADME_hCYP1A2: NovaScreen (NVS) CYP450-related Enzyme Activity (ADME) Assay for human CYP1A2 (AID 2283102; active = hit-call score of the fitted dose curve at least 0.9, where 1 is the maximum;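 for AC50: fluorescence from turnover of a fluorogenic substrate by recombinant insect-cell CYP1A2; potency for inhibition since loss of fluorescence marks reduced CYP1A2 activity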)
Procedure, shortened: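 rec. hCYP1A2 (insect cells), cell-free; fluorogenic substrate; 0.5 h; FI read. Baseline = acetonitrile; signal loss = inhibition. 10 uM duplicate primary → conc. series for actives.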

[17] = target: human CYP2C8, CYP2C8 (gene 1558) (UniProt P10632); test: NVS_ADME_hCYP2C8: NovaScreen (NVS) CYP450-related Enzyme Activity (ADME) Assay for human CYP2C8 (AID 2283104)
Procedure, shortened: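 Recombinant human CYP2C8 with fluorogenic substrate, 0.5 h, fluorescence intensity; signal loss fitted versus acetonitrile. Screened in duplicate at 10 uM, then actives run in concentration-response up to 20 uM.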

Measured: AC50

Tumor necrosis factor (Homo sapiens), sequence (P01375 whole entry, looked up): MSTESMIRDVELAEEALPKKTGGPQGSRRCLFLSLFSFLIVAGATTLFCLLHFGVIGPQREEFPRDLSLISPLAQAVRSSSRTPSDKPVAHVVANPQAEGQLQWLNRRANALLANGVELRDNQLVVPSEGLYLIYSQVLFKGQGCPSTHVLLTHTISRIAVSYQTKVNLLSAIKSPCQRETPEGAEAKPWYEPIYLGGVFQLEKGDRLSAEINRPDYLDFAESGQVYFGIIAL
human CYP2A6, CYP2A6 (gene 1548), sequence (P11509 whole entry, looked up): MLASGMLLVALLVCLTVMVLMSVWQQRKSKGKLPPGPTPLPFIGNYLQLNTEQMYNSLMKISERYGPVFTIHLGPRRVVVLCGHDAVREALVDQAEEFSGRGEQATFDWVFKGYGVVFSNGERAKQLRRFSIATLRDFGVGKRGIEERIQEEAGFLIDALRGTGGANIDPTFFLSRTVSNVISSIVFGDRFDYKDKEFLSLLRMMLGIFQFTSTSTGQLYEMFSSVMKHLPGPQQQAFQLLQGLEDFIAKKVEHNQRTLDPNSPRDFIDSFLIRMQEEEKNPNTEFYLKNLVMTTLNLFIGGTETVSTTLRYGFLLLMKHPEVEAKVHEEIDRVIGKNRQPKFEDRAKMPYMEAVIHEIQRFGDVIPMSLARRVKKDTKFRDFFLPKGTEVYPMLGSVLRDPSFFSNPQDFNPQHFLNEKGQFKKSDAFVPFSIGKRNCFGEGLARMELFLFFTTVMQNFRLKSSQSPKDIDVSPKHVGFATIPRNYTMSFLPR
E-selectin (Homo sapiens), sequence (P16581 whole entry, looked up): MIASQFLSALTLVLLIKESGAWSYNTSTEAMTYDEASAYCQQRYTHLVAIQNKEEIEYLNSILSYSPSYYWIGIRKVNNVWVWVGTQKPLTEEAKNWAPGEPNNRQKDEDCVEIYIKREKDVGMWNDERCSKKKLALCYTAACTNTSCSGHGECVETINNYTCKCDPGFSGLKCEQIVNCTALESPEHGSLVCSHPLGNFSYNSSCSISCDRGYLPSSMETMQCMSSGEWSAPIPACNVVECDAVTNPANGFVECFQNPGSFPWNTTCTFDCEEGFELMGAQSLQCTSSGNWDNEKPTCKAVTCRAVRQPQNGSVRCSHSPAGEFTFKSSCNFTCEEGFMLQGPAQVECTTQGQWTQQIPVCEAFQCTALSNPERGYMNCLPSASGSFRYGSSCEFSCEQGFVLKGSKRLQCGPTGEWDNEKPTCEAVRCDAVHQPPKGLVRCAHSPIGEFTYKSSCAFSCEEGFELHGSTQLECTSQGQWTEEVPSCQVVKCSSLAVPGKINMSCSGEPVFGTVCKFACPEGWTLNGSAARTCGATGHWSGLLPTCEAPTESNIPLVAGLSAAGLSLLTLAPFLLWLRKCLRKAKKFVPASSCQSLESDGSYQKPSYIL
human CYP2B6, CYP2B6 (gene 1555), sequence (P20813 whole entry, looked up): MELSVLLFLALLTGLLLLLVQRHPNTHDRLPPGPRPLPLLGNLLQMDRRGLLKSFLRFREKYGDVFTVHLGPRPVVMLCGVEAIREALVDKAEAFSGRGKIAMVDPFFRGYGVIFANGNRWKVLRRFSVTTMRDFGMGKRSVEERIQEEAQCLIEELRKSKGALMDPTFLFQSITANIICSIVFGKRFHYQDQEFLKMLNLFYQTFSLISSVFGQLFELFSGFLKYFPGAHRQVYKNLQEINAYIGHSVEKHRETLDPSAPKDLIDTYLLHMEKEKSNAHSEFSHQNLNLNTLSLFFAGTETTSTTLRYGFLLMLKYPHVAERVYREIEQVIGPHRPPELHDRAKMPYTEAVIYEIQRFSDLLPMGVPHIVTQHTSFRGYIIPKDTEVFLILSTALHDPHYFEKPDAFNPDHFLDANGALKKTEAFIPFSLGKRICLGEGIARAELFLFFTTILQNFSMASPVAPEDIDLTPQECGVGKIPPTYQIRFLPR
human CYP1A2, CYP1A2 (gene 1544), sequence (P05177 whole entry, looked up): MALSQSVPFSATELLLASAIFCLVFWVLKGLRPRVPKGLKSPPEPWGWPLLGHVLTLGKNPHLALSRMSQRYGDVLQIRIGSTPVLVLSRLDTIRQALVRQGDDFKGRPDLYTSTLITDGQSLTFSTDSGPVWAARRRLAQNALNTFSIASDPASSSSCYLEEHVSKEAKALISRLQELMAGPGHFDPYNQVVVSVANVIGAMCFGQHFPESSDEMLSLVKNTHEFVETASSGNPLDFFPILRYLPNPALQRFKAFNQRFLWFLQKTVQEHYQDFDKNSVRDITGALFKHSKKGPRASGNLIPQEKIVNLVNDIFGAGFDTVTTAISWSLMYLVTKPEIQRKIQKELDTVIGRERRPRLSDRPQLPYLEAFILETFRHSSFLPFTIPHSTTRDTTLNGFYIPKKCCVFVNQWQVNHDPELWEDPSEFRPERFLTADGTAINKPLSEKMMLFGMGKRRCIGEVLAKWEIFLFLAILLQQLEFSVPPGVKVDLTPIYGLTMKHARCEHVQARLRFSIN
human CYP2C8, CYP2C8 (gene 1558), sequence (P10632 whole entry, looked up): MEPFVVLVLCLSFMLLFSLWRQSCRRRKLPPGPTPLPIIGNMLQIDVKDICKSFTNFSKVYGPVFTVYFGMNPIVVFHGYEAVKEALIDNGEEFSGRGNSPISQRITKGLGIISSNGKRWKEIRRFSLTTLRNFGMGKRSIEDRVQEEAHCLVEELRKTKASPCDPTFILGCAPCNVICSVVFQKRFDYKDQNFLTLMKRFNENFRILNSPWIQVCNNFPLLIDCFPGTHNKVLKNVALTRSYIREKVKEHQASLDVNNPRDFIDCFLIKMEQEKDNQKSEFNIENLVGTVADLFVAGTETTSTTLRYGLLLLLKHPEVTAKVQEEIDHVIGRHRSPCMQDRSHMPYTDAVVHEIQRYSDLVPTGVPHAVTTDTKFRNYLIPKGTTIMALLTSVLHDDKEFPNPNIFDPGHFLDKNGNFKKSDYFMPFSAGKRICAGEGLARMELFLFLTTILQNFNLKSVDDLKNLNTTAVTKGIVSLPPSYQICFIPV

CCCCNC(=O)OCC#CI
active: [1] 30.9 µM and 16.6 µM | [2] 36 µM | [3] 20 µM and 17.1 µM | [4] 15.6 µM and 13.7 µM | [5] 13.2 µM and 12.3 µM | [6] 24.9 µM and 27.1 µM | CD38, CD38 (gene 952) 21.4 µM and 17.4 µM | CD40, CD40 (gene 958) 18.7 µM and 22.5 µM | [7] 29.2 µM and 26.1 µM | [8] 25 µM and 22.7 µM | [9] 35.1 µM and 36.5 µM | [10] 7.02 µM and 7.09 µM | [11] 22.1 µM and 14.7 µM | [12] 2.71 µM and 2.68 µM | [13] 28.6 µM
inactive: [2]

COc1nc(C)nc(NC(=O)NS(=O)(=O)c2ccccc2Cl)n1
not listed: [14] | [15] | [16] | [17]
inactive: all other assays above

Cc1cc(Cl)ccc1OCC(=O)O
not listed: CD69, CD69 (gene 969) | [14] | [15] | [16] | [17]
inactive: all other assays above

N#Cc1cc(Br)c(O)c(Br)c1
active: [3] 4.08 µM | CD38, CD38 (gene 952) 31.2 µM | CD40, CD40 (gene 958) 20 µM | [10] 14.4 µM | [11] 30.5 µM | [12] 33.4 µM | [13] 20 µM
not listed: CD69, CD69 (gene 969) | [14] | [15] | [16] | [17]
inactive: all other assays above

CCOP(=S)(OCC)SCn1c(=O)oc2cc(Cl)ccc21
inactive: [4] | CD40, CD40 (gene 958) | CD69, CD69 (gene 969) | [9] | [10]
active: [1] 25.8 µM | [2] 13.5 µM | [3] 11.1 µM | [5] 12 µM | [6] 13.9 µM | CD38, CD38 (gene 952) 30.4 µM | [7] 28.4 µM | [8] 29.4 µM | [11] 26.8 µM | [12] 29 µM | [13] 31.9 µM | [14] 0.683 µM | [15] 1.25 µM | [16] 2 µM

CS/C(C)=N/OC(=O)N(C)SN(C)C(=O)O/N=C(\C)SC
active: [1] 29.9 µM | [3] 28.2 µM | [4] 32.1 µM | [5] 16.2 µM | [6] 24.3 µM | CD38, CD38 (gene 952) 26.4 µM | CD40, CD40 (gene 958) 28.3 µM | [7] 30.1 µM | [8] 31.4 µM | [9] 35.6 µM | [10] 8.27 µM | [11] 16 µM | [12] 5.3 µM | [13] 28.4 µM
inactive: [2]

OC(c1ccc(Cl)cc1)(c1cncnc1)c1ccccc1Cl (stereo unspecified)
inactive: [1] | [3] | [4] | [6]
active: [2] 4.99 µM | [5] 10.9 µM | CD38, CD38 (gene 952) 20 µM | CD40, CD40 (gene 958) 13.8 µM | CD69, CD69 (gene 969) 14.2 µM | [7] 25.5 µM | [8] 26.5 µM | [9] 32.9 µM | [10] 3.45 µM | [12] 11.7 µM | [13] 29.3 µM | [14] 2.37 µM | [15] 5.75 µM | [17] 10 µM

COC(=O)C=C(C)OP(=O)(OC)OC
active: [2] 0.37 µM
not listed: [14] | [15] | [16] | [17]
inactive: all other assays above

CCOC(=O)CC(SP(=S)(OC)OC)C(=O)OCC (stereo unspecified)
active: [14] 1.98 µM | [15] 0.899 µM | [16] 0.837 µM
not listed: CD69, CD69 (gene 969)
inactive: all other assays above

COc1nc(NC(C)C)nc(NC(C)C)n1
active: [5] 9.63 µM
not listed: CD69, CD69 (gene 969) | [14] | [15] | [16] | [17]
inactive: all other assays above

C=CC1(C)OC(=O)N(c2cc(Cl)cc(Cl)c2)C1=O (stereo unspecified)
active: [15] 6.73 µM and 5.83 µM
not listed: CD69, CD69 (gene 969) | [14] | [17]
inactive: all other assays above

— PubChem BioAssay (EPA / NIEHS)
